Screening data: PubChem BioAssay, several laboratories
CYP2C9 inh: human CYP2C9 inhibition; CYP2C9 Supersomes, luciferin-H conversion, luminescence; 96,000 tested, 20% active; P11712; inhibition, % at 5 µM;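 active means blocking of liver enzyme CYP2C9 beyond about 50% at 5 µM, limit read from the data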
Target sequence (P11712 whole entry, looked up): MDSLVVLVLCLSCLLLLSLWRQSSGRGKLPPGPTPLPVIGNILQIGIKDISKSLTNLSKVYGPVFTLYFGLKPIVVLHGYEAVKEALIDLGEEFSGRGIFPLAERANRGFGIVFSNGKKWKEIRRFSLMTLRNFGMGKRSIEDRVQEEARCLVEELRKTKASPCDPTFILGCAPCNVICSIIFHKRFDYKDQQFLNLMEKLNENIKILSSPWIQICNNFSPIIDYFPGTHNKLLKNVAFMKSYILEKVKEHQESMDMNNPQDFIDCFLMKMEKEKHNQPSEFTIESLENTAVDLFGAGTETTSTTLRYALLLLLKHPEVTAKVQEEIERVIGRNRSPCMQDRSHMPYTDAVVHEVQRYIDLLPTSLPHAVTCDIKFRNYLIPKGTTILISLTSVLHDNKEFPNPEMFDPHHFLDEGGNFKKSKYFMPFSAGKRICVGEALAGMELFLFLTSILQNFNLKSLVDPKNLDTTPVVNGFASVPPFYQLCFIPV
PostGolgi ctrl: growth of the yeast control strain, post-Golgi counter-screen | 98,000 tested, 5% active | efflux-deficient yeast background strain, growth absorbance A615, 16 h | inhibition, % at 10 µM | AID 738
CYP2C9 activ: activators of human CYP2C9. recombinant CYP2C9, luciferin-H conversion, luminescence; active compounds read high; factor 1 = untreated enzyme, 0 = blocked. 96,000 tested, 1.4% active. activation factor at 5 µM. P11712;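 active means activation factor of 2 or more for CYP2C9 at a 5 µM dose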;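 further: 0 = sulfaphenazole-blocked wells and 1 = vehicle-only wells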
CYP2C19 activ: increases human CYP2C19 enzyme activity. P33261. recombinant CYP2C19, luciferin-H EGE luminescence; active compounds read high; 0 = fully inhibited enzyme, 1 = untreated enzyme. activation factor at 5 µM. 96,000 tested, under 10 active. AID 1025;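 active means activation factor of at least 2 at 5 µM in the primary screen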;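 further: 0 = wells with 2.5 mM tranylcypromine and 1 = vehicle-only wells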
CYP2C19 inhib: inhibitors of human CYP2C19 | P33261 | CYP2C19 Supersomes, luciferin-H EGE luminescence, 30 min | inhibition, % at 5 µM | 96,000 tested, 21% active | AID 778;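 active means CYP2C19 inhibition above a set limit at 5 µM in the primary screen, cut at about 50% in these data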;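 further: plate controls were negative control wells for no effect and 2.5 mM tranylcypromine positive control for full effect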
PostGolgi yeast: growth inhibition of a yeast mutant, post-Golgi transport screen. post-Golgi transport phenotypic cell assay. inhibition, % at 10 µM. 98,000 tested, 0.9% active;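 further: yeast cells grown in 1536-well plates; yeast grown about 18 h at 30C before absorbance read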
* marks the source's active call; other numbers are inactive results; . = no result shown. Rows were chosen to be rich in hits. Some 32% of all compounds tested hit in one or more screens of this group. Unless noted, no stated cut-off is given here; in the data, active means inhibition above about 30%; inactive means the rest.

SMILES	CYP2C9 inh	PostGolgi ctrl	CYP2C9 activ	CYP2C19 activ	CYP2C19 inhib	PostGolgi yeast
COc1cc(-c2nc3ccccc3s2)ccc1O	-12	9	1.1	0.8	17	7
CCN(CC)CCOC(=O)c1ccc(NC(=O)COc2cc(=O)n(CC)c3ccccc23)cc1	52*	0	0.5	0.3	66*	2
Cc1cc(Br)ccc1OCC(=O)N1CCCCCC1	6	6	0.9	0.7	27	1
CN(c1ccc(C(=O)NCC2CCCO2)cc1)S(C)(=O)=O (configuration not stated)	-1	0	1	1	-1	2
O=C(CSc1nc2ccccc2[nH]1)N1CCN(c2ccc(F)cc2)CC1	7	-1	0.9	0.5	48	-4
CCOc1ccccc1NS(=O)(=O)N(C)C	-72	-3	1.7	1.1	-13	-6
Cc1nc(SCC(=O)NC(C)c2ccccc2)c2oc3ccccc3c2n1 (configuration not stated)	80*	14	0.2	0.4	64*	3
COc1ccc(CCNC(=O)NC2CCCCC2)cc1OC	1	9	1	0.2	82*	-9
O=C(CSC1CC(=O)N(CC(c2ccccc2)c2ccccc2)C1=O)Nc1ccc(Cl)cc1 (configuration not stated)	85*	41*	0.1	0.5	53*	11
Cc1ccccc1OCCN1C(=O)NC2(CCCc3ccccc32)C1=O (configuration not stated)	-54	-2	1.5	0.6	35	15
CCCCC(=Nc1ccc(N)cc1)C1=C(O)C(C(=O)OC)C(C)(C)CC1=O (configuration not stated)	51*	5	0.5	1	2	-5
COc1ccc2nc(NC(=O)C3CCN(S(=O)(=O)c4cccs4)CC3)sc2c1	67*	37*	0.3	0.2	84*	2
Cc1nc(CCNC(=O)COc2ccccc2)cs1	-6	0	1.1	0.7	30	-3
COc1cc(C2NC(=O)C(C#N)=C(S)N2c2ccc(C)cc2)ccc1OC(C)C (configuration not stated)	13	7	0.9	1	2	-4
COc1ccc(N2C(=O)c3ccccc3NC2c2ccc(OC)c(CSc3ccccn3)c2)cc1 (configuration not stated)	58*	12	0.4	0.7	33	15
CCCNc1nc2c(c(=O)n(C)c(=O)n2C)n1CCc1ccccc1	20	7	0.8	0.6	36	0
CCOC(=O)c1c(C)[nH]c(C(=O)C(C)OC(=O)c2oc3ccccc3c2COC)c1C (configuration not stated)	14	15	0.9	0.9	6	-6
COc1ccc(C2N3CC4(C)CN2CC(C)(C3)C4O)cc1 (configuration not stated)	-4	-5	1	1.2	-18	11
CN1CCN(C(c2cccc(C(F)(F)F)c2)c2nnnn2Cc2ccccc2)CC1 (configuration not stated)	43	-2	0.6	0.5	52*	21
CC(=O)C1=C(O)C(=O)N(CCc2c[nH]c3ccccc23)C1c1ccco1 (configuration not stated)	21	7	0.8	1.1	-12	5
Cn1c(=N)n(CC(=O)C(C)(C)C)c2ccccc21	-3	17	1	1	2	0
CCOC(=O)N1CCC(NC(=O)c2cc3c(-c4ccc(OC)c(OC)c4)nn(C)c3s2)CC1	42	1	0.6	0.6	36	4
CCOC(=O)C1CCN(C(=O)c2cc(S(=O)(=O)N3CCOCC3)c(Cl)cc2Cl)CC1	40	1	0.6	0.8	16	-1
CCCCOC(=O)c1ccc(NC(=O)CSc2nncn2C)cc1	27	11	0.7	0.5	46	-1
COc1cccc(C2C(C(=O)OC(C)C)=C(C)Nc3ncnn32)c1 (configuration not stated)	48	25	0.5	0.7	30	-3
SMILES	CYP2C9 inh	PostGolgi ctrl	CYP2C9 activ	CYP2C19 activ	CYP2C19 inhib	PostGolgi yeast
COc1ccc2nc(NC(=O)CN(C)S(=O)(=O)c3cccs3)sc2c1	62*	5	0.4	0.2	80*	22
Cc1ccc(C(=O)NCCCN2CCOCC2)cc1N1CCCC1=O	-4	2	1	1.1	-8	-1
NC(=O)C(c1ncc(C(F)(F)F)cc1Cl)c1c(Cl)cccc1Cl (configuration not stated)	-4	-7	1	0.6	45	1
COc1ccc(Cl)cc1NC(=O)c1ccoc1C	-165	1	2.6*	0.9	15	-1
Cc1cccc(C)c1OC(=O)CN(c1ccc(Cl)cc1)S(C)(=O)=O	15	26	0.8	1	-1	-4
CCOC(=O)C1=C(CN2CCN(c3ccc(F)cc3)CC2)NC(=O)NC1c1cccs1 (configuration not stated)	91*	1	0.1	0.1	88*	4
CCOc1cc(-c2noc(N)c2C#N)cc(OCC)c1OCC	53*	30	0.5	0.6	42	1
O=C(Cc1ccccc1)NCCn1ccc2ccccc21	34	27	0.7	0.2	76*	9
CCC(CC)NC(=O)CSc1nnc(-c2ccc(OC)cc2)n1C(C)C	21	8	0.8	1.1	-12	0
Cn1cc(CC(=O)N2CCN(c3ccccc3F)CC2)c2ccccc21	-65	6	1.6	0	100*	-3
CCCC1C2C(=O)N(c3ccccc3)C(=O)C2ON1c1ccccc1 (configuration not stated)	55*	-8	0.4	0.4	56*	-1
O=C(CSc1nc2ccccc2nc1SCC(=O)N1CCOCC1)N1CCOCC1	11	14	0.9	1.1	-14	9
Cc1ccc(-n2cnnn2)c(S(=O)(=O)N2CCOCC2)c1	-14	-1	1.1	0.9	8	-2
COC(=O)c1ccsc1NC(=O)CSc1nnnn1-c1ccccc1SC	-98	16	2*	0.9	6	0
c1ccc(OCCOc2ccccc2-c2nnco2)cc1	75*	17	0.2	0.1	91*	-6
CCNCC(O)COCC(O)CNCC (configuration not stated)	6	-2	0.9	1	5	1
COc1cccc(-c2nnc(SCC(=O)N3CC(C)CC(C)C3)o2)c1 (configuration not stated)	-17	4	1.2	0.4	65*	-3
COc1ccc(NC(=O)CCNS(=O)(=O)c2ccc(Br)s2)cc1	68*	12	0.3	0.7	29	0
CCC(=O)Oc1ccc(C/C(=N\O)c2ccc(O)cc2O)o1	96*	-5	0	0	96*	-4
CCOc1ccc(S(=O)(=O)N2CCN(c3ccc(OC)cc3)CC2)c2cccnc12	42	2	0.6	0.8	17	16
O=C(O)COc1ccccc1C1C2C(=O)N(c3ccccc3)C(=O)C2ON1c1ccccc1 (configuration not stated)	38	-3	0.6	0.8	20	0
Cc1cccc(NC(=O)Cc2coc3ccc4ccccc4c23)n1	-127	22	2.3*	0.1	88*	14
O=C(CCn1cccc1)NCc1ccc2c(c1)OCO2	0	1	1	0.7	26	11
